Experimental data taken from ChEMBL document CHEMBL1201862, “PubChem BioAssay data set” (2004).
The campaign covered roughly 400,000 compounds. About 2,100 (0.53%) were called active. Another 14% or so got no clear call; they are omitted. This is one part of a sample in which actives are shown more often than they occur. The rule behind the calls is not given here.

The molecules below were run against Ataxin-2 (Homo sapiens) (UniProt Q99700) (assay: qHTS for Inhibitors of ATXN expression.).
Format: functional

Chain of Ataxin-2 (Homo sapiens) (Q99700 whole entry): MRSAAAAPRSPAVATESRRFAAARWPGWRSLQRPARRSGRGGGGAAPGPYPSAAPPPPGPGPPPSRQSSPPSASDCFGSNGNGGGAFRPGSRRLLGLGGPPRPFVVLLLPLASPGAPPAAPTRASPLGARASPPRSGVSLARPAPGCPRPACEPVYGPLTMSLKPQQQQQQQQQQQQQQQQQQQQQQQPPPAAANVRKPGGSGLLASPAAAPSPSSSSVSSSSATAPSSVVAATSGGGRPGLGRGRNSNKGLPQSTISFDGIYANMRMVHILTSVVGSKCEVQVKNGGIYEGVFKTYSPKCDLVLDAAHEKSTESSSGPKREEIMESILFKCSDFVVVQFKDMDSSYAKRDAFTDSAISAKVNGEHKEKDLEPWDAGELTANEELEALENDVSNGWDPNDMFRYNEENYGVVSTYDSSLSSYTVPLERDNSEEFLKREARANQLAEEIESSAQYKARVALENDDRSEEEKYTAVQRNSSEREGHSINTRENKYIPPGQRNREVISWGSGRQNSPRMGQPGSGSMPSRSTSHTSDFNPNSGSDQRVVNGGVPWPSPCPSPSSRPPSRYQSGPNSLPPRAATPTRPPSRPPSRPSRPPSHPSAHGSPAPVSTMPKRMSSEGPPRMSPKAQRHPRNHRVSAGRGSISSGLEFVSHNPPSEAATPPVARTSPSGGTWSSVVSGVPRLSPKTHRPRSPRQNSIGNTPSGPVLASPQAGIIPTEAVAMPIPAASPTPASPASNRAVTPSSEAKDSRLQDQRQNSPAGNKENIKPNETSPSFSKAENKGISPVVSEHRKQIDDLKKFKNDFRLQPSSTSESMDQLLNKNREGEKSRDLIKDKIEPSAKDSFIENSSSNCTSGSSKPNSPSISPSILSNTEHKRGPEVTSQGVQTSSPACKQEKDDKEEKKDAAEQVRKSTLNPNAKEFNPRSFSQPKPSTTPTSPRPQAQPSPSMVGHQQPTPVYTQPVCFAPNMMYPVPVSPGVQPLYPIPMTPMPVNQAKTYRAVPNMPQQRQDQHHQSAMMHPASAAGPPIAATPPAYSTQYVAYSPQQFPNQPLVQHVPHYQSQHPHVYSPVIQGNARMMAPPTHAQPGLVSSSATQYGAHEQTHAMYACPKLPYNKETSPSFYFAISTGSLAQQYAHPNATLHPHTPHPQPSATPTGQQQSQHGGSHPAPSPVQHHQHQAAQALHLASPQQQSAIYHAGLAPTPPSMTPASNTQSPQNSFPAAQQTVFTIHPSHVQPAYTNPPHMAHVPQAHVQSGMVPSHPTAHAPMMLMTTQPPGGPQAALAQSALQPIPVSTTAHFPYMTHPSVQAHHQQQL

SMILES | Potency
CCCc1nn(C)c(C(=O)Nc2ccc(Cl)cc2)c1Cl | inactive
CCN1CCN(Cc2c(O)ccc3cc(-c4ccc(OC)cc4)c(=O)oc23)CC1 | inactive
CC(O)CNC12CC3CC(CC(C3)C1)C2 (stereo unspecified) | inactive
Cc1ccc(C2C=C(c3ccc4c(c3)OCO4)Nc3ncnn32)cc1 (stereo unspecified) | inactive
O=c1nc2n(-c3ccccc3F)c3ccccc3cc-2c(=O)[nH]1 | inactive
CC(C)(C)c1ccc(SCCc2cccnc2)cc1 | inactive
CC1=NOC(=O)/C1=C\c1ccc(-c2ccc(Cl)cc2Cl)o1 | 35.5 µM (active)
CC1CN(C(=O)c2cc3c(=O)n4ccccc4nc3n2C)CC(C)O1 (stereo unspecified) | inactive
N#Cc1c(N)n(-c2ccccc2)c(=O)c2cc([N+](=O)[O-])ccc12 | inactive
COCCNS(=O)(=O)c1ccc2c3c(cccc13)C(=O)N2C | inactive
Cc1ccc(S(=O)(=O)NN=C2CCc3ccccc32)cc1 | inactive
CCc1ccc(C2=C(C)C(N3CCC(C(=O)Nc4ccc(F)cc4)CC3)=NS2(=O)=O)cc1 | 39.8 µM (active)
O=C(CN1C(=O)c2cccc3cccc1c23)NC1CCCC1 | inactive
CC(O)CNCCCCOc1ccc(OCc2ccccc2)cc1 (stereo unspecified) | inactive
CCN1CCCC1CNC(=O)c1ccc2c(c1)NC(=O)/C(=C\c1ccc(C)cc1)S2 (stereo unspecified) | 35.5 µM (active)
O=C(Nc1ccc(C(F)(F)F)cc1)c1cc(S(=O)(=O)NC2CCCCCC2)ccc1F | 35.5 µM (active)
CN(C)c1ccc(/C=C/C(=O)c2ccc3c(c2)OCO3)cc1 | inactive
Cc1cc(NS(=O)(=O)c2ccc(NC(=O)c3cc4cc(Br)ccc4oc3=O)cc2)no1 | inactive
CCCCCCN1C[C@@H](n2cc(COC(=O)c3ccccc3)nn2)[C@H](O)C[C@@H]1c1ccc(C)cc1 | 22.4 µM (active)
CCOc1ccc(C2C(C(=O)OC)=CN(C(C)c3ccccc3)C=C2C(=O)OC)cc1 (stereo unspecified) | inactive
Cc1ccc(CSc2nc(-c3ccccc3C)nc3c2Cc2c(CO)cnc(C)c2O3)cc1 | 28.2 µM (active)
CCc1ccccc1N(CC(=O)NC(C)(C)CC)C(=O)CCC(=O)Nc1nccs1 | inactive
C=CCOc1ccc(/C=N\NC(N)=S)cc1 | 22.4 µM (active)
Cc1ccc(S(=O)(=O)N2CCOCC2)cc1NC(=O)COC(=O)CNC(=O)c1ccc(C(C)(C)C)cc1 | inactive
CC(C)CC1C(=O)N(Cc2cn(CCC3OCCO3)nn2)CCS(=O)(=O)N1Cc1ccc(-c2ccc(F)cc2)cc1 (stereo unspecified) | 35.5 µM (active)
COc1ccc(/C=N/NC(=O)Nc2cccc3nsnc23)cc1 | inactive
